In PubChem BioAssay AID720704 (The Scripps Research Institute Molecular Screening Center, 2013):
Among all 370,000 compounds or so, about 660 (0.18%) were called active. The sample holds actives, similar compounds and a random draw of the others, so the mix is not that of the screen. Rule as the data show it: active = inhibition above about 11%; inactive = the rest.

Molecular target: 1-phosphatidylinositol 4,5-bisphosphate phosphodiesterase beta-3 (Homo sapiens) (UniProt Q01970)
Assay: human PLC-beta3 inhibitors, primary screen, biochemical, fluorescence (AID 720704);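 also: 0% = median of compound wells on plate and 100% = full blocker control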
Details: Purified PLC-beta3, fluorogenic substrate, at 12.2 µM, stronger effect = higher value

Sequence of 1-phosphatidylinositol 4,5-bisphosphate phosphodiesterase beta-3 (Homo sapiens) (Q01970 whole entry, looked up): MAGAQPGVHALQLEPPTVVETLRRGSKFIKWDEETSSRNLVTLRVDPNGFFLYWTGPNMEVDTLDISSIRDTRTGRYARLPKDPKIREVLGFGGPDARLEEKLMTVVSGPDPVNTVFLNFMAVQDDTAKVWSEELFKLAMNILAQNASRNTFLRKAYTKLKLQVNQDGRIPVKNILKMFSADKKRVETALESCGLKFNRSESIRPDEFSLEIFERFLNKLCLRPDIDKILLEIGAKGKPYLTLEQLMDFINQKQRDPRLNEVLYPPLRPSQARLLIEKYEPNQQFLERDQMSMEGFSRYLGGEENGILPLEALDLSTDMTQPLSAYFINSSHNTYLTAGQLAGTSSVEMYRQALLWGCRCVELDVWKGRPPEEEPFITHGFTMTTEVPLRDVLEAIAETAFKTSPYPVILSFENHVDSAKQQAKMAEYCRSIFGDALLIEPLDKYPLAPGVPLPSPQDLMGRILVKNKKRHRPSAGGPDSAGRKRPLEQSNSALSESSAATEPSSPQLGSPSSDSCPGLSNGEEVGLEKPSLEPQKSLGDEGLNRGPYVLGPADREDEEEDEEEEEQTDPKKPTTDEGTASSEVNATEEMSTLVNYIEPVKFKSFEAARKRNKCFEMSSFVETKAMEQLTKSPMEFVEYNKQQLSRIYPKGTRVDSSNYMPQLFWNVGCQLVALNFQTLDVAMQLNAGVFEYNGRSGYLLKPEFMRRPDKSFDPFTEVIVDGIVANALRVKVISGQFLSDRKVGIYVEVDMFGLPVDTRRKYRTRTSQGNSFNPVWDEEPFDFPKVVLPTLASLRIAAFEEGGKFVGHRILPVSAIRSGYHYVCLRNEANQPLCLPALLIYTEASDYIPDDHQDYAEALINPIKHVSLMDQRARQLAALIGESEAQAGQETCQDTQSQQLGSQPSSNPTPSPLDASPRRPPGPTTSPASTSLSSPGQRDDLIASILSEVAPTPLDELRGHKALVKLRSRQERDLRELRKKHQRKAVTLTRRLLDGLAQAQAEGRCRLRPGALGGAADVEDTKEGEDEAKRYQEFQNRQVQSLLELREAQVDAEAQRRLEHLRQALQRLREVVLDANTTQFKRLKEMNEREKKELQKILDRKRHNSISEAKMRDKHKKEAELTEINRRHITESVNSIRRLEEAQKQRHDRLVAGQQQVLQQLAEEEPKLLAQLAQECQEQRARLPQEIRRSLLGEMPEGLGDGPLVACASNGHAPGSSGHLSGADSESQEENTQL

inhibition, inactive:
O=c1/c(=C/c2ccc(CNS(=O)(=O)c3ccccc3)o2)sc2n1CCN=2 -17.6%
COC(=O)c1ccccc1-n1cc(COC(=O)NCCc2ccccc2)nn1 -1.19%
CCC1CCCCN1C(=O)CSc1nc2c(c(=O)n(C)c(=O)n2C)n1C (stereo not drawn) -1.77%
COC(=O)c1ccc(COC(=O)c2cnccn2)cc1 4.2%
C=CCn1c(SCc2ccc(Cl)c(Cl)c2)nnc1C(CO)NC(=O)c1ccc(OC)cc1 (stereo not drawn) 4.74%
COC(=O)C1CC2=C(CC(C)(C)CC2=O)N(c2ccccc2)C1=O (stereo not drawn) -3.14%
CCN(CC(=O)Nc1ccc2c(c1)OCCO2)Cc1cc(=O)oc2cc(C)c(C)cc12 -6.71%
Cc1ccc(S(=O)(=O)N2CCC(C(=O)N[C@@H](C)C(=O)NCc3ccco3)CC2)cc1 0.13%
CC(=O)N1c2ccc(S(=O)(=O)N3CCCC(C(=O)NCc4ccc(Cl)cc4)C3)cc2CC1C (stereo not drawn) -2.78%
CC1Cc2ccccc2N1C(=O)Cn1cnc2ccccc2c1=O (stereo not drawn) -1.51%
Cc1ccc(S(=O)(=O)N(CC(O)CN2CCCCC2)c2cccc([N+](=O)[O-])c2)cc1 (stereo not drawn) -3.53%
COC(=O)c1cc(NC(=O)c2nn(C)c(=O)c3ccccc23)cc(C(=O)OC)c1 0.09%
O=C(CN(CC1CCCO1)C(=O)CNS(=O)(=O)c1ccc(F)cc1)NCc1ccco1 (stereo not drawn) 1.51%
COc1ccc(C)cc1NC(=O)CSc1nnc(CC(=O)Nc2ccccc2F)n1C -4.5%
CCOC(=O)N1CCN(Cc2nc(Cc3cccc(C(F)(F)F)c3)no2)CC1 -6.49%
CCNC(=S)N1CCC(c2nc3cc(C)c(C)cc3[nH]2)CC1 0.08%
Cc1ccc(-c2nc(CS(=O)(=O)CC(=O)NCc3ccc4c(c3)OCO4)c(C)o2)cc1 -6.63%
COc1cccc(NC(=O)C(Sc2nc3ccccc3c(=O)n2CC(C)C)c2ccccc2)c1 (stereo not drawn) 0.44%
CCSc1sc(CC)cc1C=O -0.46%
O=C(Nc1ccccc1C(=O)NCC1CCCO1)c1ccccc1F (stereo not drawn) -7.42%
Cc1cc(NC(=O)[C@H](C)NC(=O)c2ccco2)ccc1Br -1.12%
Nc1ccn(CC(=O)N2CCN(c3ccccn3)CC2)c(=O)n1 -1.87%
Cc1ccsc1C(=O)N[C@@H](C)c1nnc2ccccn12 -1.93%
C/C(CC(=O)Nc1cccc(C(F)(F)F)c1)=N\NC(=O)C(=O)NCC(C)C 2.01%
CCCOc1cccc(C(=O)NCCCNC(=O)c2cccnc2)c1 -4.69%
COc1cc(OC)c(-n2cc(-c3ccc(Cl)cc3)[nH]c2=O)cc1Cl 1.76%
COC(=O)C1=C(N)Oc2cc(C)oc(=O)c2C1c1cccnc1 (stereo not drawn) -0.05%
O=C(CSc1nc2ccccc2o1)N1c2ccccc2Sc2ccc(Cl)cc21 -0.49%
Fc1ccc(CNCc2ccc(Br)cc2)cc1 1.89%
CCc1c(Nc2ccccc2Cl)nc(N)[nH]c1=O 1.61%
O=C(COc1ccc(S(=O)(=O)N2CCCC2)cc1[N+](=O)[O-])N1CCCCC1 6.09%
CCCOc1ccc(Cc2c(O)nc(N)[nH]c2=O)cc1C -5%
CCN(C(=O)COc1cccnc1[N+](=O)[O-])C1CCS(=O)(=O)C1 (stereo not drawn) 3.82%
Oc1oc(-c2ccccc2Br)nc1/C=N/c1ccccn1 -19.8%
CC1CCN(S(=O)(=O)c2ccc(S(=O)(=O)NCc3cccnc3)cc2)CC1 -6.19%
Cc1ccc2nsnc2c1S(=O)(=O)N1CCCC1C(=O)O (stereo not drawn) 5.41%
C=CCn1c(=O)n(C)c2c(=O)n(C)c(=O)n(C)c21 0.17%
CCC(=O)c1ccc(OCC(=O)OCC(=O)N2CCc3ccccc3C2)cc1 -10.2%
O=C(NC1CC1)C1CCCN(C(=O)NC2CCCCC2)C1 (stereo not drawn) -7.45%
CCN1CN(Cc2ccccc2)CNC1=S 6.18%
CN1C(CC(=O)Nc2ccc(Br)cc2)c2ccccc2CC1(C)C (stereo not drawn) -1.47%
Cc1ccc(NC(=O)C(C)OC(=O)Cc2c[nH]c3ccccc23)cc1S(=O)(=O)N1CCOCC1 (stereo not drawn) -3.66%
CCOc1ccc2nc(Cl)c(C3CC(c4ccccc4)=NN3C(=O)c3cccs3)cc2c1 (stereo not drawn) -0.32%
CC1=C(C(=O)N2CCOCC2)CC(CC(=O)NCc2cccc3ccccc23)C(=O)N1CCC1=CCCCC1 (stereo not drawn) 3.78%
Cc1cc(C)c2nc(SCC(=O)N(C)C3CCS(=O)(=O)C3)cc(C)c2c1 (stereo not drawn) 2.26%
C=CCSc1nc2c(c(=O)[nH]1)C(C(C)C)C(C#N)=C(N)O2 (stereo not drawn) -5.98%
COc1ccccc1Nc1nc(N)nc(CSC(=S)N2CCOCC2)n1 -5.33%
CCOC(=O)C1CCN(C(=O)c2cccc(S(=O)(=O)N(CC)c3ccccc3)c2)CC1 -9.7%
Cc1cccc([C@H]2[C@@H]3C=CC[C@@H](C)[C@@H]3C(=O)N2Cc2ccccc2)c1 -3.88%
Cn1ncc2c(Nc3cccc4ccccc34)ncnc21 -6.23%
Cc1ccc2nc(-c3ccc(SCC(=O)Nc4cc(C)on4)nc3)[nH]c2c1 -55.5%
O=C1NC2(CCCCC2)N=C1c1ccccc1 10%
COc1ccc(C(=O)O)cc1S(=O)(=O)NCc1cccnc1 -3.06%
CN(C(=O)c1cccc(NC(=O)Cc2ccc([N+](=O)[O-])cc2)c1)C1CCC1 1.28%
O=C(CNC(=O)c1ccccc1)OC(C(=O)Nc1cc([N+](=O)[O-])ccc1F)c1ccccc1 (stereo not drawn) -0.41%
CCN1C(=O)CS/C1=N\c1nccs1 0.11%
CCOC(=O)C1=CCC2C(=O)N(Cc3ccccc3)C(=O)C12 (stereo not drawn) 0.58%
O=C1NCC(Nc2ccccc2)C(=O)N1 (stereo not drawn) 1.2%
CC(C)c1ccc(Nc2nnc(SCC(=O)c3nnc(-c4ccccc4)o3)s2)cc1 -19.6%
O=C(NCc1ccco1)c1nn2cccnc2c1Cl -10.8%
CCO[C@@H]1OC(C(=O)NC2CC2)=C[C@H](C)[C@H]1CCCO 1.08%
NNC(=O)C1CC(O)CN1S(=O)(=O)c1ccc(Cl)cc1 (stereo not drawn) -6.44%
CO/N=C(/CS(=O)(=O)c1ccc(Br)cc1)c1ccc(OC)cc1 0.43%
Cc1c(C)c2ccc(OCC(=O)N3CCN(c4cccc(Cl)c4)CC3)cc2oc1=O -8.02%
COc1cc(OC)cc(C(=O)OCC(=O)Nc2sccc2C(N)=O)c1 -6.31%
CCOC(=O)c1cnc(-n2nc(C)cc2C)nc1NNc1cc(C)nc(-c2ccccc2)n1 1.49%
CCc1cc2c(=O)c(-c3ccon3)c(N)oc2cc1OC -1.51%
Cc1ccc(C(=O)N(CN2CCCC2=O)c2ccc(F)cc2)cc1 3.26%
O=S1(=O)C[C@@H](N2CCN(CCO)CC2)[C@H](COCc2ccccc2)N1 -7.43%
Cc1ccc(NC(=O)c2nc[nH]c2C(=O)N2CCCCC2)c(C(=O)c2ccccc2)c1 -2.21%
CCCCNC(=O)C1CCCNC1=O (stereo not drawn) 1.97%
CCC(=O)c1ccc(N2CCN(C(=O)c3cc([N+](=O)[O-])ccc3F)CC2)c(F)c1 -2.14%
Cc1ccc(/C=C/C(=O)O)cc1S(=O)(=O)N1CCC(Cc2ccccc2)CC1 -3.09%
O=C1NC(=O)C(CCc2ccccc2)(c2ccccc2)N1 (stereo not drawn) 2.82%
C=CCN1[C@H](CC(C)C)COc2cccc(N3CCCC3)c2S1(=O)=O -10.8%
Cc1ccc(C)c(NC(=O)C2CCCN2C(=O)OC(C)(C)C)c1 (stereo not drawn) 5.04%
O=C(c1ccc(F)cc1)N1CCCC(C(=O)N2CCCCC2)C1 (stereo not drawn) -6.9%
Cc1nnc(SCc2nc3ccccc3nc2C)s1 2.42%
Nn1c(SCC(=O)N2c3ccccc3Sc3ccccc32)nnc1-c1n[nH]c2c1CCC2 -2.4%

inhibition, active:
Cc1cc(NC(=O)COn2nnc3ccccc32)no1 10.7%
C=CC[C@@H](CC(=O)NCCO)C(=O)N[C@H](C)COC(=O)[C@@H](CC=C)CC(=O)OC(C)(C)C 12.3%
COC(=O)NC1(C(F)(F)F)NC(=O)N(C2CCCCC2)C1=O (stereo not drawn) 13.8%
Cc1cc2nc(SCCN3CCOCC3)[nH]c2cc1C 10.8%
Cc1cc(NC(=O)c2ccc(F)cc2)ccc1NC(=O)c1ccco1 12.6%
O=C(C1CCCO1)N1CCN(C(=S)Nc2cccc(Cl)c2)CC1 (stereo not drawn) 12.1%
COc1ccc([N+](=O)[O-])cc1N(CC(O)Cn1nnc2ccccc21)S(=O)(=O)c1ccc(C)cc1 (stereo not drawn) 11.5%
CCOc1ccc(OCC)c(NC(=O)CSc2nnc(Cn3cnc4ccccc43)n2C)c1 12.1%
Cc1cc(NC(=O)COC(=O)c2ccc(F)c(S(=O)(=O)N3CCOCC3)c2)no1 11.6%
